# ST2 inh = IL1RL1 inhibition; AID 1259354; AlphaLISA ST2-Fc/biotin-IL-33 interaction, 1 h; inhibition, % for hits at 17 µM; 2.3% of 78,000 active; in the data active means inhibition above about 30%
# Target sequence (Q01638 whole entry, looked up): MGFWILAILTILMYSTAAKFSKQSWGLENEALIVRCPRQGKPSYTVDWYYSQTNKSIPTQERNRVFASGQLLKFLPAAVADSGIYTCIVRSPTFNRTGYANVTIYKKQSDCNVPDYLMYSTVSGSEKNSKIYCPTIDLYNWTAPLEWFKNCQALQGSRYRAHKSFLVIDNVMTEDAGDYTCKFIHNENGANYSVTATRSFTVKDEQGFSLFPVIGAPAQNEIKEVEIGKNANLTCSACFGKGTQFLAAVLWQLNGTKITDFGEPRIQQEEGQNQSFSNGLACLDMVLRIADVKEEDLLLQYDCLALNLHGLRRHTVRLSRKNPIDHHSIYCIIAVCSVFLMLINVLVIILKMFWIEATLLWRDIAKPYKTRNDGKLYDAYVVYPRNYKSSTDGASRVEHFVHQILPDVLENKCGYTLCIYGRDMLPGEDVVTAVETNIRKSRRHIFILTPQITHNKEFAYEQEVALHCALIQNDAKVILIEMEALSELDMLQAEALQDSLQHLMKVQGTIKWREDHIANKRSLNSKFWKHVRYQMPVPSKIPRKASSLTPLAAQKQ
# Numbers without * were called inactive; i = inactive. The entries come from a sample that favours hits as a whole.
SMILES,ST2 inh
Cc1nc2c(ccc3nc(NC(=O)c4ccc(OC(C)C)cc4)sc32)s1,i
CCCCNC(=O)CCS(=O)(=O)c1cc(Br)cc2c1N(C(C)=O)CC2,i
Cc1ccccc1Oc1ccc(N2C(=O)C3CC=CC(C)C3C2=O)cc1 (stereo not drawn),i
O=C(CCCn1c(=O)c2sccc2n(Cc2ccccc2F)c1=O)NCc1ccco1,i
O=C1CSC(c2ccc(Cl)cc2)N1c1ccc(O)cc1 (stereo not drawn),i
O=c1/c(=C/c2cccc([N+](=O)[O-])c2)sc2n1CN(c1cccc(F)c1)CN=2,i
OCCNCCOc1ccc(OCc2ccccc2)cc1,i
O=C1Nc2ccccc2S/C1=C\C(=O)N1CCN(c2ccccn2)CC1,i
CNc1ccccc1[N+](=O)[O-],i
N#CCc1nc(-c2ccc(-c3ccccc3)cc2)cs1,i
COc1cccc(NC(=O)CSCc2ccc(Cl)cc2)c1,i
O=[N+]([O-])c1cccc(-c2noc([C@@H]3C[C@@H](O)CN3Cc3cccs3)n2)c1,61%*
Cc1cccc(NC(=O)CCC2CCCCC2)n1,i
CCOC(=O)CSc1nc2c([nH]c3ccccc32)c(=O)n1C,i
Cc1ccccc1NC1=C(N)C(=O)c2ccccc2C1=O,87%*
O=C(O)c1ccc(S(=O)(=O)c2ccccc2)cc1,i
O=C(Nc1ccc2nc(-c3ccco3)c(-c3ccco3)nc2c1)N1CCOCC1,36%*
COc1cc(Br)c(/C=C2/C(=O)N(c3ccc(Cl)c(Cl)c3)N=C2C)cc1OC,i
N#Cc1cccc(NC(=S)N[C@H]2CO[C@H]3[C@@H]2OC[C@@H]3n2cc(COc3ccccc3)nn2)c1,i
CC1CCCN(CCCNC(=O)c2ccc3c(c2)NC(=O)C(N2CCOCC2)S3)C1 (stereo not drawn),i
C/C=C/c1ccc(OCc2ccccc2)c(OC)c1,i
CC1(C)OC(=O)C(=CNc2cccc(C(=O)O)c2)C(=O)O1,33%*
CCOc1ccc(CCNS(=O)(=O)c2c(C)n[nH]c2C)cc1OCC,i
CC(=O)Nc1ccc(Cl)c(-c2nc3cc(Cl)ccc3o2)c1,i
Cc1nc2c(c(=O)n1C)CCN(C(=O)Nc1ccc3c(c1)OCO3)CC2,i
SMILES,ST2 inh
Cc1cccn2c(=O)c3cc(C(=O)NC4CC(C)CC(C)(C)C4)n(C)c3nc12 (stereo not drawn),i
COc1cc(C(=O)Nc2ccc3c(c2)OCO3)cc(OC)c1OC,i
Cc1cccc(N=C2c3ccccc3-c3ncccc32)c1,41%*
COc1ccc(CC(=O)N2N=C(C)CC2(O)c2cccnc2)cc1 (stereo not drawn),i
O=C1NC(=Nc2cccc([N+](=O)[O-])c2)SC1(CO)CO,i
Cc1ccc(N2CN=c3s/c(=C\c4cccnc4)c(=O)n3C2)cc1,30%*
COc1ccc(C2C3=C(CCCC3=O)Nc3nc(SCc4ccccc4)nn32)cc1 (stereo not drawn),i
COc1ccccc1/C=C/C1=NC(=C\c2c(F)cccc2Cl)/C(=O)O1,i
CC1=CC(C)(C)N(C(=O)CN2C(=O)c3cccc([N+](=O)[O-])c3C2=O)c2ccccc21,32%*
O=C1c2ccc([N+](=O)[O-])cc2C(=O)N1CNc1ccc2c(c1)oc1ccccc12,i
CCOc1cc2c(cc1OCC)C(c1ccc(OC)c(OC)c1)OC(=O)C2 (stereo not drawn),i
Cc1csc2ncc(C(=O)NCc3ccc(Cl)cc3)c(=O)n12,i
O=C(C1CC1)N1CCc2cc(S(=O)(=O)N3CCC(Cc4ccccc4)CC3)ccc21,i
COc1ccccc1N1CCN(C(=O)c2cc(-c3cccs3)on2)CC1,i
CC(=O)Nc1ccc(C(=O)Nc2ccc(S(N)(=O)=O)cc2)cc1,i
CN(C)S(=O)(=O)c1ccc(C(=O)N=c2sc3cc(F)ccc3n2C)cc1,i
O=C(CSc1nc2c(c(=O)n1-c1ccc(F)cc1)SCC2)NCc1ccc(F)cc1,i
CN(C)C(C(=O)N1C[C@@H]2[C@H](C1)[C@H]1CC[C@@H]2O1)c1ccc2c(c1)OCO2 (stereo partly drawn),50%*
Cc1ccc2oc(=O)c(-c3nc4ccccc4s3)cc2c1,36%*
COc1cc(/C=C2\C(=O)N(c3cccc(Cl)c3)N=C2C)cc(OC)c1OC,i
CCOC(=O)c1ccc(Nc2ncnc3nc[nH]c23)cc1,30%*
CCNc1ccccc1-c1nc2ccccc2[nH]c1=O,i
OC(COc1ccc(C2C=CCC2)cc1)CN1CCCCC1 (stereo not drawn),52%*
CC1=C(C(=O)Nc2cccc(C)n2)C(c2cccnc2)C2=C(CCCC2=O)N1 (stereo not drawn),i
O=C1NC(=O)/C(=C/c2ccc(-c3cccc(Cl)c3Cl)o2)N1,i
SMILES,ST2 inh
CC(C)(O)C#Cc1cccc(C(=O)NC2(CN3CCOCC3)CCCC2)c1,i
Cc1nc2c(ccc3nc(NC(=O)c4ccc(C)c(C)c4)sc32)s1,41%*
N#Cc1c(N)n(-c2cccc(F)c2)c2nc3ccccc3nc12,i
CC(=O)c1ccc(N2CN=c3s/c(=C\c4ccc(I)o4)c(=O)n3C2)cc1,i
N=C1S/C(=C/c2ccc(-c3ccccc3[N+](=O)[O-])o2)C(=O)N1c1nonc1N,i
O=C1CC(Nc2ccc(N3CCOCC3)cc2)C(=O)N1c1cccc([N+](=O)[O-])c1 (stereo not drawn),47%*
CCOC(=O)c1c(-c2ccccc2)csc1NC(=O)c1noc2c1CCCC2,i
Cc1c(NC(=O)C2CC2)cccc1[N+](=O)[O-],i
COc1ccc(-c2csc(/C(C#N)=C/c3ccccc3[N+](=O)[O-])n2)cc1,i
CCN(CC)c1ccc(N=Cc2cccc(OC)c2O)cc1,94%*
COc1ccc(C2(CNC(=O)c3ccc([N+](=O)[O-])cc3)CCCC2)cc1,i
O=C(O)c1cccc(NS(=O)(=O)c2cccc(C(=O)Nc3ccccc3)c2)c1,i
CN1[C@@H](CCC(=O)N2CCc3ccccc32)CNC(=O)[C@@H]2[C@H]1CCN2Cc1ccc(C(=O)O)cc1,i
CC(C)c1ccc(NC2CCCN(C(=O)CCN3CCCCO3)C2)cc1 (stereo not drawn),i
CC1CN(c2c3c(c(C#N)c4nc5ccccc5n24)CCC3)CC(C)O1 (stereo not drawn),i
C=C(C)CN(CC)C(=O)CCc1c(C)nc2ncnn2c1C,i
COc1ccc(OC)c(N(CC(=O)N2CCN(C)CC2)S(C)(=O)=O)c1,i
O=C(Nc1ccc(N2CCCC2)cc1)c1ccccc1F,68%*
CCN(CC)CCCOc1ccccc1Cl,i
O=[N+]([O-])c1cccc(-c2noc(-c3ccc(I)cc3)n2)c1,i
CCN1CCN(Cc2cc(C(=O)N(C)Cc3ccco3)no2)CC1,i
CSc1ccc(CNC(=O)CN2C(=O)c3cccnc3Sc3ccccc32)cc1,i

# Assay outcomes (PubChem)
